The values that follow come from PubChem BioAssay (EPA / NIEHS).

Read-out in assay [1]: Intercellular Adhesion Molecule 1 (ICAM1), ICAM1 (gene 3383)
The experiment in a line: BSK_BE3C_ICAM1: BioMAP Diversity Plus: BE3C Assay for Intercellular Adhesion Molecule 1 (ICAM1) Biomarker Activity (AID 2284278).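 On outcome: cell-surface ICAM-1 protein level quantified by ELISA.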 The following applies: primary human bronchial epithelial cells. An outline of the steps:
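hu bronchial epithelial primary cells, 24 h cpd exposure, ICAM-1 ELISA; gain-of-signal fit vs DMSO baseline.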

Read-out in assay [2]: Interferon-inducible T-cell alpha chemoattractant (ITAC), CXCL11 (gene 6373)
The assay is described as follows: BSK_BE3C_ITAC: BioMAP Diversity Plus: BE3C Assay for Interferon-inducible T-cell alpha chemoattractant (ITAC) Biomarker Activity (AID 2284279). The following applies: primary human bronchial epithelial cells. In a few lines:
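BE3C cells (human primary bronchial epithelium), 24 h compound exposure, I-TAC by ELISA, DMSO = negative control/baseline, positive fitting direction.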

Read-out in assay [3]: Interleukin-8 (IL8), CXCL8 (gene 3576)
The assay is described as follows: BSK_BE3C_IL8: BioMAP Diversity Plus: BE3C Assay for Interleukin-8 (IL8) Biomarker Activity (AID 2284280). Conditions: primary human bronchial epithelial cells. An outline of the steps: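 Measured at 24 h after treatment, IL-8 from human primary bronchial epithelial cells is determined by ELISA, and the response is modelled as increasing relative to DMSO negative control.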

Read-out in assay [4]: Epidermal growth factor receptor (EGFR), EGFR (gene 1956)
The assay is described as follows: BSK_BE3C_EGFR: BioMAP Diversity Plus: BE3C Assay for Epidermal growth factor receptor (EGFR) Biomarker Activity (AID 2284281). The following applies: primary human bronchial epithelial cells. In a few lines:
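Measured 24 h after dosing in primary human bronchial epithelial cultures, EGFR was read by ELISA; gain of signal over DMSO control defined activity.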

Read-out in the next assay: KRT18 (gene 3875)
The assay is described as follows: BSK_BE3C_Keratin818: BioMAP Diversity Plus: BE3C Assay for Keratin 818 Biomarker Activity (AID 2284282). The following applies: primary human bronchial epithelial cells. An outline of the steps: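 In this multiplexed primary-cell system, bronchial epithelial cells were dosed and harvested at 24 h. Keratin 8/18 was determined by ELISA and analysed for increases over DMSO controls.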

Read-out in assay [5]: Matrix Metallopeptidase 9 (MMP9), MMP9 (gene 4318)
The assay is described as follows: BSK_BE3C_MMP9: BioMAP Diversity Plus: BE3C Assay for Matrix Metallopeptidase 9 (MMP9) Biomarker Activity (AID 2284283). The following applies: primary human bronchial epithelial cells. An outline of the steps:
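Cells were dosed, incubated 24 h, then assayed for MMP-9 by ELISA; activity was fitted upward against DMSO. The system used human lung primary bronchial epithelial cells, with SRB total-protein staining run alongside for cytotoxicity.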

Read-out in assay [6]: Plasminogen activator inhibitor-1 (PAI1), SERPINE1 (gene 5054)
The assay is described as follows: BSK_CASM3C_PAI1: BioMAP Diversity Plus: CASM3C Assay for Plasminogen activator inhibitor-1 (PAI1) Biomarker Activity (AID 2284284).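 Further: PAI-1 protein level measured by ELISA 24 h after dosing.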 Conditions: primary human coronary artery smooth muscle cells.

Read-out in assay [7]: Monocyte Chemoattractant Protein-1 (MCP1), CCL2 (gene 6347)
The experiment in a line: BSK_hDFCGF_MCP1: BioMAP Diversity Plus: hDFCGF Assay for Monocyte Chemoattractant Protein-1 (MCP1) Biomarker Activity (AID 2284285). Conditions: primary human foreskin fibroblasts. In a few lines: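 MCP-1 ELISA readout was taken 24 hours after dosing primary human dermal fibroblasts in the hDFCGF system, with DMSO as baseline. Parallel sulforhodamine B staining of total protein tracked overt cytotoxicity.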

Read-out in assay [8]: Intercellular Adhesion Molecule 1 (ICAM1), ICAM1 (gene 3383)
The experiment in a line: BSK_hDFCGF_ICAM1: BioMAP Diversity Plus: hDFCGF Assay for Intercellular Adhesion Molecule 1 (ICAM1) Biomarker Activity (AID 2284287). The following applies: primary human foreskin fibroblasts. An outline of the steps:
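ICAM-1 ELISA readout 24 h after dosing, DMSO as baseline, in human dermal foreskin fibroblast cultures. Cytotoxicity checked in parallel wells by SRB staining (0.1% SRB, 10% TCA fixation, 560 nm).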

Read-out in assay [9]: TIMP metallopeptidase inhibitor 2 (TIMP2), TIMP2 (gene 7077)
The assay is described as follows: BSK_hDFCGF_TIMP2: BioMAP Diversity Plus: hDFCGF Assay for TIMP metallopeptidase inhibitor 2 (TIMP2) Biomarker Activity (AID 2284289). Conditions: primary human foreskin fibroblasts. An outline of the steps:
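Primary human foreskin fibroblasts in the hDFCGF system, dosed for 24 h; TIMP-2 level measured by ELISA, fitted in the positive direction against DMSO; cytotoxicity checked in parallel by sulforhodamine B total protein staining.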

Read-out in assay [10]: Matrix Metallopeptidase 9 (MMP9), MMP9 (gene 4318)
The assay is described as follows: BSK_BF4T_MMP9: BioMAP Diversity Plus: BF4T Assay for Matrix Metallopeptidase 9 (MMP9) Biomarker Activity (AID 2284276). The following applies: primary human bronchial epithelial cells with fibroblasts. An outline of the steps:
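MMP-9 levels were measured by ELISA after 24 h exposure of bronchial epithelial cell/dermal fibroblast co-cultures, with DMSO as baseline. Parallel cultures were stained with 0.1% SRB after TCA fixation, read at 560 nm, to flag overt cytotoxicity.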

Read-out in assay [11]: Interleukin-8 (IL8), CXCL8 (gene 3576)
The assay is described as follows: BSK_IMphg_IL8: BioMAP Diversity Plus: IMphg Assay for Interleukin-8 (IL8) Biomarker Activity (AID 2284277). Conditions: primary human endothelial cells with macrophages. An outline of the steps:
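IL-8 levels were measured by ELISA 24 h after dosing in primary human venular endothelial cell–macrophage cultures, referenced to DMSO; parallel SRB staining monitored overt cytotoxicity.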

Read-out in assay [12]: Vascular cell adhesion molecule 1 (VCAM1), VCAM1 (gene 7412)
The experiment in a line: BSK_IMphg_VCAM1: BioMAP Diversity Plus: IMphg Assay for Vascular cell adhesion molecule 1 (VCAM1) Biomarker Activity (AID 2284286). Conditions: primary human endothelial cells with macrophages. In a few lines:
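ELISA read-out of VCAM-1 on venular endothelial cell/macrophage co-cultures at 24 h post-treatment, with DMSO as baseline and positive-direction fitting. Parallel sulforhodamine B total-protein staining (560 nm) served as the overt cytotoxicity measure.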

Read-out in another assay: CD40, CD40 (gene 958)
The assay is described as follows: BSK_IMphg_CD40: BioMAP Diversity Plus: IMphg Assay for CD40 Biomarker Activity (AID 2284288). The following applies: primary human endothelial cells with macrophages. In a few lines: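 ELISA read-out of cell-surface CD40 at 24 h in human venular endothelial cell/macrophage co-cultures. Activity fitted in the positive direction against DMSO; parallel SRB staining (560 nm) gauges overt cytotoxicity.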

Read-out in assay [13]: Interleukin-1 alpha (IL1a), IL1A (gene 3552)
The experiment in a line: BSK_IMphg_IL1a: BioMAP Diversity Plus: IMphg Assay for Interleukin-1 alpha (IL1a) Biomarker Activity (AID 2284290). Conditions: primary human endothelial cells with macrophages. An outline of the steps: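 IL-1α is quantified by ELISA at 24 h in the endothelial/macrophage IMphg co-culture, with gain of signal fitted relative to DMSO. Parallel SRB total-protein staining flags overt toxicity.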

Read-out in assay [14]: E-selectin (Homo sapiens) (UniProt P16581)
The assay is described as follows: BSK_IMphg_ESelectin: BioMAP Diversity Plus: IMphg Assay for Eselectin Biomarker Activity (AID 2284291). The following applies: primary human endothelial cells with macrophages. In a few lines: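 Analysed against DMSO baseline in the positive fitting direction, this endpoint is an ELISA read of E-selectin. It comes from human venular endothelial cells co-cultured with macrophages, sampled 24 h post-dose.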

Assay [15] is described as follows: BSK_IMphg_SRB: Viability Assessment in the BioMAP Diversity Plus: IMphg Assay (AID 2284292).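 Further: measured one day after compound addition.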 The following applies: primary human endothelial cells with macrophages. An outline of the steps: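 SRB viability endpoint: cultures of human endothelial cells plus macrophages fixed with 10% TCA, stained with 0.1% SRB, read at 560 nm 24 h post-dosing. Only gain-of-signal fitted, relative to DMSO.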

Read-out in assay [16]: Macrophage colony-stimulating factor (MCSF), CSF1 (gene 1435)
The experiment in a line: BSK_IMphg_MCSF: BioMAP Diversity Plus: IMphg Assay for Macrophage colony-stimulating factor (MCSF) Biomarker Activity (AID 2284293). The following applies: primary human endothelial cells with macrophages. An outline of the steps: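 M-CSF was measured by ELISA in human venular endothelial cell/macrophage co-cultures dosed for 24 hours. Sulforhodamine B staining of parallel cultures assessed cytotoxicity; data fitted against DMSO baseline.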

Read-out in assay [17]: Interleukin-10 (IL10), IL10 (gene 3586)
The assay is described as follows: BSK_IMphg_IL10: BioMAP Diversity Plus: IMphg Assay for Interleukin-10 (IL10) Biomarker Activity (AID 2284294). Conditions: primary human endothelial cells with macrophages. An outline of the steps: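 IL-10 read by ELISA after 24 h chemical exposure of primary human venular endothelial cell/macrophage cocultures, with DMSO as baseline. Parallel SRB staining (560 nm) gauged overt cytotoxicity.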

The nature of assay [18]: BSK_IMphg_SRB.Mphg: Macrophage Viability Assessment in the BioMAP Diversity Plus: IMphg Assay (AID 2284295). Conditions: primary human endothelial cells with macrophages. In a few lines:
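Cytotoxicity read-out: parallel cultures fixed with 10% TCA, stained with 0.1% sulforhodamine B, read at 560 nm. System combines venular endothelium and macrophages; sampled 24 h post-dosing, fitted positively relative to DMSO control.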

Structures are written as SMILES. Several values for one entry are separate records, joined by “and”; a condition that tells them apart may be missing. Equal entries are not always repeated. Some structures have more than one record in an assay (separate samples or runs), and their calls can disagree. Activity calls are given as the source filed them. How the source made its calls: active means hit-call score of the fitted dose curve at least 0.9, where 1 is the maximum; inactive means score below 0.9.

Sequence of E-selectin (Homo sapiens) (P16581 whole entry, looked up): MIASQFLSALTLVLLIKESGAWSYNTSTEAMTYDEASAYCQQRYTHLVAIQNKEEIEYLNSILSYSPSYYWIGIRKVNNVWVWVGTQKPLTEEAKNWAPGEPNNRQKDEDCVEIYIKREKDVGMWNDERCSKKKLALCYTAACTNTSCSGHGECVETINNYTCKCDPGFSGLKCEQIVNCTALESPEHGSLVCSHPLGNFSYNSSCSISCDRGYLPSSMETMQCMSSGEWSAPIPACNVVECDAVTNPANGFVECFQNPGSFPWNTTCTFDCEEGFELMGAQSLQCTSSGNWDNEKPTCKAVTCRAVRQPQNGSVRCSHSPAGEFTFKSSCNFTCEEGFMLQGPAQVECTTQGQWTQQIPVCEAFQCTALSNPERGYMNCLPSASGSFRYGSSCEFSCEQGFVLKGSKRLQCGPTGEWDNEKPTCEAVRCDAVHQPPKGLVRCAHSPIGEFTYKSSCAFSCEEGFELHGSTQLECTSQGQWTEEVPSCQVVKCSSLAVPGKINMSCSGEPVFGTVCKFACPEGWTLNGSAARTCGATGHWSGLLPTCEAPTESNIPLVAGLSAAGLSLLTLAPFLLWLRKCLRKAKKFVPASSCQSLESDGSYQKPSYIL

Turning to `COC(=O)Cc1ccccc1`, the result (in assay [1]; in assay [2]; in [3]; in assay [4]; in the assay with KRT18 (gene 3875); in assay [5]) was inactive. Further, the outcome in [6], in [7], in [8] and in [9] was inactive.

Regarding `O=C(O)CCC(F)(C(F)(F)F)C(F)(F)F`, the result in [10], in assay [11], in [1], in assay [2], in assay [3] and in [4] was inactive. Also, the result (with KRT18 (gene 3875); in assay [5]; in assay [6]; in [7]; in [12]; in assay [8]) was inactive. The outcome in the assay with CD40, CD40 (gene 958) was “inactive”; in [9] it was “inactive”; in assay [13] it was “inactive”; in assay [14], “inactive”; in assay [15] it was “inactive”; in assay [16], “inactive”. Also, the outcome in assay [17] and in assay [18] was inactive.

As to `O=C(O)C(F)(F)C(F)(F)C(F)(F)C(F)(F)C(F)(F)C(F)(F)C(F)(F)C(F)(F)C(F)(F)C(F)(F)F`, the AC50 in [10] is 4.36 µM (active) and 5.37 µM (active); in assay [1], 5.73 µM (active) and 6.33 µM (active); in assay [2], 2.65 µM (active) and 2.84 µM (active); in assay [3], 4.19 µM (active) and 3.81 µM (active); in assay [4], 4.31 µM (active) and 2.34 µM (active); with KRT18 (gene 3875) it was 4.21 µM (active) and 5.29 µM (active). In addition, the AC50 in assay [5] was 3.77 µM (active) and 3.33 µM (active); in [7], 5.24 µM (active) and 5.63 µM (active); in [8] it was 5.12 µM (active) and 5.47 µM (active); in assay [9], 6.09 µM (active) and 5.21 µM (active). In addition, the outcome in assay [11] is “inactive”; in [6] it was “inactive”; in [12] it was “inactive”; with CD40, CD40 (gene 958), “inactive”; in [13] it was “inactive”; in assay [14], “inactive”. Besides, the outcome in [15], in assay [16], in assay [17] and in assay [18] was inactive.

As for `O=C(O)C(F)(F)C(F)(F)C(F)(F)C(F)(F)C(F)(F)C(F)(F)F`, the AC50 is 24.6 µM (active) in [10], 40.5 µM (active) in assay [11] and 30 µM (active) in assay [5]. Besides, the outcome in assay [10], in assay [11], in [1], in assay [2], in [3] and in assay [4] was inactive. The outcome (with KRT18 (gene 3875); in assay [5]; in assay [6]; in assay [7]; in assay [12]; in assay [8]) was inactive. Moreover, the outcome with CD40, CD40 (gene 958) is “inactive”; in [9], “inactive”; in [13], “inactive”; in [14], “inactive”; in [15] it was “inactive”; in [16] it was “inactive”. Further, the result in assay [17] and in assay [18] was inactive.

`CC(=O)OC(c1ccccc1)C(Cl)(Cl)Cl` (stereo not drawn): the result (in assay [1]; in assay [2]; in assay [3]; in assay [4]; with KRT18 (gene 3875); in assay [5]) was inactive. Also, the result in [6], in assay [7], in [8] and in assay [9] was inactive.

Usually AC50 stands for the midpoint of the concentration-response curve, whichever way the signal moves.
